# Measurements as given in PubChem BioAssay (NCATS).
# Records with an inconclusive call do not appear. Activity calls are given as the source filed them. The call rests on the fitted dose curve; in most records, active means well fitted inhibition curve with a large enough effect; inconclusive means small, poorly fitted or top-dose-only effect; inactive means no such curve, though single readings can be large or run the other way.
# Target: Cytochrome P450 2C19 (Homo sapiens) (UniProt P33261)
# Assay: qHTS Assay for Inhibitors and Substrates of Cytochrome P450 2C19 (AID 899); further: nearly all actives have a fitted effect of over 60% in size
# Conditions: recombinant CYP2C19, luciferin-H EGE luminescence; series mostly up to 57.1 µM; activity, negative = inhibition: at the top concentration
# Method: NIH Molecular Libraries Screening Centers Network [MLSCN]
# NIH Chemical Genomics Center [NCGC]
# The P450 gene superfamily is involved in the metabolism and clearance of xenobiotics. This assay used human CYP2C19 to measure the hydroxylation of ethylene glycol ester of 6' deoxyluciferin (Luciferin-H EGE; […]) to luciferin. The luciferin is then measured by luminescence after the addition of a luciferase detection reagent. Luciferin-H EGE concentration in the assay was equal to its KM for CYP2C19. Inhibitors and some substrates limit the production of luciferin, and decrease measured luminescence.
# NCGC Assay Protocol Summary:
# Two uL of enzyme and substrate mix (final concentrations: 5nM CYP2C19, 10uM Luciferin-H EGE, 50mM KPO4) were dispensed into a white, solid bottom 1536-well microtiter plate. 23nL of compound was transferred by a pin tool. The plate was incubated at 37C for 10 min. Two uL of an NADPH regeneration solution (Promega supplied reagent) was dispensed and the reaction was allowed to continue for 60 min at 37C. Then the reaction was stopped by reconstituted luciferin detection buffer. After another 20 min of incubation the plate was read on the ViewLux (Perkin Elmer) at 60 sec exposure and 2x2 binning. This protocol was carried out with Promega-Glo reagents and further information can be found at http://www.promega.com/tbs/tb325/tb325.pdf. Data were normalized to the to AC100 inhibition (57uM ketoconazole).
# Keywords: P450, CYP2C19, Luciferase, MLSMR, MLSCN, NIH Roadmap, qHTS, NCGC
# On the % scale 0 is the no-effect control and ±100 the full control effect; potency means the concentration at half of the fitted maximal effect.
# Chain of Cytochrome P450 2C19 (Homo sapiens) (P33261 whole entry, looked up): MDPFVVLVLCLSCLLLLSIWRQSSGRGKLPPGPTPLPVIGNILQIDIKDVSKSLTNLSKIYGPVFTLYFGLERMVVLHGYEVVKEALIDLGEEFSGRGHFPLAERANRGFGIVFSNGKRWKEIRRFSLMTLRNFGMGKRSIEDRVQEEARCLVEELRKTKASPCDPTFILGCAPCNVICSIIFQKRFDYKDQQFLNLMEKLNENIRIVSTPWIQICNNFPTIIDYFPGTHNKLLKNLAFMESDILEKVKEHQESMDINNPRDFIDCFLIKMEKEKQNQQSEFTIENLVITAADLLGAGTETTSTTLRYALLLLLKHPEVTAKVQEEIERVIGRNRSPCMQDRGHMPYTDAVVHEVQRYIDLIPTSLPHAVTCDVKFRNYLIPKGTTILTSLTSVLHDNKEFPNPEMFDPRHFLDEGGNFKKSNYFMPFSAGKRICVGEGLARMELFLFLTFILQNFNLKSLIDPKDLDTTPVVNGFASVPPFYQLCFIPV
Structure (SMILES),Potency,"activity, negative = inhibition"
c1csc(CNc2ncnc3ccc(-c4ccoc4)cc23)c1,6.31 µM (active),–
COCCNc1cc(-c2ccccc2C(F)(F)F)ncn1,7.94 µM (active),–
COc1ccc(CNc2cc(-c3ccccc3Cl)ncn2)c(OC)c1,2 µM (active),–
CC(C)=CCc1c2c(c3occ(-c4ccc(O)c(O)c4)c(=O)c3c1O)C=CC(C)(C)O2,2 µM (active),–
COc1ccccc1CNc1ccnc(-c2ccc3c(c2)OCO3)n1,3.16 µM (active),–
CN(Cc1ccco1)c1ncncc1-c1ccccc1Cl,0.794 µM (active),–
CN(Cc1ccco1)c1ncnc2ccc(-c3cccc(C#N)c3)cc12,6.31 µM (active),–
COCCn1c(=O)c(CCc2ccccc2)nc2cnc(OC)nc21,0.794 µM (active),–
c1cncc(CNc2ccnc(-c3ccc4c(c3)OCO4)n2)c1,5.01 µM (active),–
N#CCCn1c(=O)cnc2cnc(N3CCOCC3)nc21,–,64.7% (inactive)
CC(C)NC(=O)N1CCCC2(CCN(C(=O)c3cccc(F)c3)CC2)C1,–,48.6% (inactive)
COc1ccc(NC(=O)N2CCCC3(CCNCC3)C2)cc1,–,57.2% (inactive)
Clc1ccccc1-c1nccc(-n2ccnc2)n1,2.51 µM (active),–
COc1ccccc1-c1cc(NCc2ccccc2)ncn1,7.94 µM (active),–
Cc1ccccc1-c1cncnc1N(C)Cc1ccco1,5.01 µM (active),–
COc1cccc(-c2ccc3ncnc(NC4CCNCC4)c3c2)c1,6.31 µM (active),–
COc1ccccc1-c1cc(NCc2cccc(C)c2)ncn1,3.98 µM (active),–
Cc1nc2cncnc2n(C2CC2)c1=O,3.98 µM (active),–
COc1ccccc1-c1cncnc1NCCc1cnc[nH]1,0.0794 µM (active),–
O=c1c(-c2ccc(F)cc2)nc2cnc(N3CCNCC3)nc2n1-c1ccccc1,–,-11.5% (inactive)

Structure (SMILES),Potency,"activity, negative = inhibition"
Cc1noc(C)c1-c1cc(NC2CCNCC2)ncn1,–,-59.5% (inactive)
COc1cccc(-c2cncnc2NCc2ccccc2)c1,1.58 µM (active),–
COc1cccc(-c2nccc(NCc3cccc(C)c3)n2)c1,6.31 µM (active),–
c1ccc(CNc2ccnc(-c3ccoc3)n2)cc1,3.98 µM (active),–
CN(Cc1ccco1)c1ncnc2ccc(-c3ccccc3C(F)(F)F)cc12,3.16 µM (active),–
COc1ccccc1-c1cncnc1Nc1ccc(F)cc1,5.01 µM (active),–
COc1ccccc1CNc1ccnc(-c2ccoc2)n1,7.94 µM (active),–
CN1CCN(c2ncc3ncc(=O)n(CCC#N)c3n2)CC1,–,58.8% (inactive)
O=C(c1cc(C(F)(F)F)cc(C(F)(F)F)c1)N1CCC2(CCCN(Cc3nccs3)C2)CC1,–,66.8% (inactive)
Cc1cccc(CNc2ncncc2-c2ccc3c(c2)OCO3)c1,0.501 µM (active),–
COc1ccc(-n2c(=O)c(-c3cccs3)nc3cnc(N(C)C)nc32)cc1,–,47.4% (inactive)
COc1cccc(-c2cncnc2-n2ccnc2)c1,0.631 µM (active),–
Cc1noc(C)c1-c1cncnc1N(C)Cc1ccco1,2.51 µM (active),–
CN(Cc1ccco1)c1cc(-c2ccccc2Cl)ncn1,7.94 µM (active),–
N#CCCn1c(=O)c(CCc2ccccc2)nc2cnc(Oc3cccc(Cl)c3)nc21,6.31 µM (active),–
CN(C)c1ncc2ncc(=O)n(CCc3ccccc3)c2n1,2 µM (active),–
Cc1ccccc1-c1nccc(NCc2cccs2)n1,3.98 µM (active),–
Cc1noc(C)c1C(=O)N1CCC2(CCCN(C(=O)NC(C)C)C2)CC1,–,56.5% (inactive)
CN(C)c1ccc(-c2cc(Nc3ccc(F)cc3)ncn2)cc1,2 µM (active),–
O=C(c1cccc(F)c1)N1CCC2(CCCN(c3ncccn3)C2)CC1,6.31 µM (active),–
